The values below come from PubChem BioAssay (NCATS).

One assay relates to HB3. As to the kind of experiment: qHTS profiling for inhibitors of Plasmodium falciparum proliferation (AID 504749). Also: potency is read from the fitted curve at half-maximal effect. The conditions noted are these: P. falciparum in erythrocytes, SYBR Green DNA, 72 h; series mostly up to 28.7 µM. The essentials: (§1)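 Infected RBCs, 0.3% parasitemia/2.5% Hct final; cpd 72 h, 37 C, 5% CO2; lysis buffer with saponin/triton/SYBR Green I, o/n RT dark; FI 485/535; norm. to artemisinin (0.29 uM) and DMSO.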
(Quantitative high-throughput screening tests each substance at several concentrations.)

In the next assay the test system is ICS. The assay is described as above. The conditions noted are these: P. falciparum in erythrocytes, SYBR Green DNA, 72 h; series mostly up to 28.7 µM. The essentials:
as §1

The next assay relates to JCK. The assay is described as above. The following applies: P. falciparum in erythrocytes, SYBR Green DNA, 72 h; series mostly up to 28.7 µM. The procedure, abridged:
as §1

The next assay has as its system N140. The description is as above. The following applies: P. falciparum in erythrocytes, SYBR Green DNA, 72 h; series mostly up to 28.7 µM. The procedure, abridged:
as §1

The next assay relates to P93_24. Described as above. The conditions noted are these: P. falciparum in erythrocytes, SYBR Green DNA, 72 h; series mostly up to 28.7 µM. The essentials:
as §1

Another assay concerns P94_40. The description is as above. The conditions noted are these: P. falciparum in erythrocytes, SYBR Green DNA, 72 h; series mostly up to 28.7 µM. The essentials: as §1
In another assay the test system is PAD. Described as above. The conditions noted are these: P. falciparum in erythrocytes, SYBR Green DNA, 72 h; series mostly up to 28.7 µM. The procedure, abridged:
as §1

In another assay the test system is PC15. The description is as above. The conditions noted are these: P. falciparum in erythrocytes, SYBR Green DNA, 72 h; series mostly up to 28.7 µM. The procedure, abridged:
as §1

For another assay, the system named is PC26. The assay is described as above. The conditions noted are these: P. falciparum in erythrocytes, SYBR Green DNA, 72 h; series mostly up to 28.7 µM. The essentials: as §1
In the next assay the test system is PC49. The assay is described as above. The following applies: P. falciparum in erythrocytes, SYBR Green DNA, 72 h; series mostly up to 28.7 µM. The procedure, abridged: as §1
The next assay relates to TAB109. Described as above. The conditions noted are these: P. falciparum in erythrocytes, SYBR Green DNA, 72 h; series mostly up to 28.7 µM. The essentials:
as §1

The test system of the next assay is TAB113. Described as above. The following applies: P. falciparum in erythrocytes, SYBR Green DNA, 72 h; series mostly up to 28.7 µM. The essentials: as §1
The next assay has as its system TAB165. The assay is described as above. The following applies: P. falciparum in erythrocytes, SYBR Green DNA, 72 h; series mostly up to 28.7 µM. The essentials:
as §1

The test system of a further assay is W2. The assay is described as above. The conditions noted are these: P. falciparum in erythrocytes, SYBR Green DNA, 72 h; series mostly up to 28.7 µM. The essentials:
as §1

In the next assay the test system is CRL-7250. The assay can be described thus: Cytotoxic Profiling of Annotated Libraries Using Quantitative High-Throughput Screening (AID 1296008). As to max response: % is scaled to controls: 0 for no effect and ±100 for the full control effect. The following applies: Five cell lines viability, CellTiter-Glo ATP luminescence, 48-72 h; max response: hits give low values. The procedure, abridged: (§2)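 Cytotoxicity was measured as CellTiter-Glo ATP luminescence, read after 10 min at room temperature. Compound treatment of the cells lasted 48 or 72 hr at 37 degrees Celsius in a qHTS format.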
In general terms: ATP-based viability assays read luminescence as a measure of living cells.

The test system of the next assay is HaCat. Described as above. The conditions noted are these: Five cell lines viability, CellTiter-Glo ATP luminescence, 48-72 h; max response: hits give low values. The procedure, abridged: as §2
The next assay relates to KB-3-1. The description is as above. The following applies: Five cell lines viability, CellTiter-Glo ATP luminescence, 48-72 h; max response: hits give low values. The procedure, abridged: as §2
For another assay, the system named is NIH3T3. Described as above. The conditions noted are these: Five cell lines viability, CellTiter-Glo ATP luminescence, 48-72 h; max response: hits give low values. The procedure, abridged: as §2
Another assay deals with SC27B. The assay can be described thus: qHTS profiling for inhibitors of Plasmodium falciparum proliferation (AID 504749). Also: potency is read from the fitted curve at half-maximal effect. The following applies: P. falciparum in erythrocytes, SYBR Green DNA, 72 h; series mostly up to 28.7 µM. The essentials: as §1
The test system of the next assay is HEK293. The assay can be described thus: Cytotoxic Profiling of Annotated Libraries Using Quantitative High-Throughput Screening (AID 1296008). As to max response: % is scaled to controls: 0 for no effect and ±100 for the full control effect. The conditions noted are these: Five cell lines viability, CellTiter-Glo ATP luminescence, 48-72 h; max response: hits give low values. The procedure, abridged:
as §2

Results filed as inconclusive are left out. Unmarked numbers belong to inactive results. Active and inactive are the calls of the source. Calls follow the shape of the dose curve; as a rule, active = well fitted inhibition curve with a large enough effect; inconclusive = small, poorly fitted or top-dose-only effect; inactive = flat fitted curve, though single readings scatter.
Also: nearly all actives have a fitted effect of over 60% in size.

Take `O=C(Nc1cccc(C2=NCCN2)c1)Nc1cccc(C2=NCCN2)c1`: the Potency is 10 µM (active) with HB3; 2.24 µM (active) in the assay on ICS; 5.01 µM (active) with JCK; 4.47 µM (active) in the assay with N140; 1.78 µM (active) in the assay with P93_24; 1.12 µM (active) with P94_40. In addition, the Potency is 3.16 µM (active) in the assay with PAD; 3.98 µM (active) in the assay with PC15; 8.49 µM (active) with PC26; 5.62 µM (active) in the assay on PC49; 2.82 µM (active) with TAB109; 7.94 µM (active) in the assay with TAB113. The Potency is 2.51 µM (active) with TAB165 and 1.69 µM (active) with W2. The compound was called inactive in the assay with CRL-7250. Besides, the max response is -0.992% in the assay with HaCat, -7.99% in the assay on KB-3-1 and 1.41% in the assay on NIH3T3.

Turning to `O=C(NC1CCN(CCc2c[nH]c3ccccc23)CC1)c1ccccc1`, the Potency entry with HB3, in the assay on JCK, in the assay with N140, in the assay on PAD, in the assay on SC27B and with TAB113 was “inactive” throughout. In addition, the Potency entry in the assay with TAB165 was “inactive”. For the same compound, the Potency with ICS was 8.91 µM (active). Moreover, the results for the max response in the assay with CRL-7250, in the assay with KB-3-1 and with NIH3T3 were -5.92%, -0.418% and -2.1%, respectively. Besides, the result with HaCat was inactive.

For the compound `CC(C)(C)NC[C@H](O)COc1cccc2c1CCCC2=O`, the Potency result in the assay on HB3, with ICS, in the assay on JCK, with N140, with P93_24 and in the assay on P94_40 was “inactive” in each case. Further, the Potency result with PAD, in the assay on PC15, in the assay with PC26, in the assay on PC49, in the assay with SC27B and with TAB109 was “inactive” each time. Besides, the Potency entry in the assay on TAB113 and with TAB165 was “inactive” throughout. For the same compound, the max response in the assay on CRL-7250 is -0.218%; in the assay with HaCat, -26.5%; with KB-3-1, -2.09%; with NIH3T3, -0.923%.

As to `CC1(C)OC[C@@H]2O[C@@]3(C(=O)O)OC(C)(C)O[C@H]3[C@@H]2O1`, the max response in the assay on CRL-7250 is -27.6%; in the assay with NIH3T3, -5.58%. For the same compound, in the assay with HEK293, the call was inactive.

As to `CCOc1ccccc1OCCN[C@H](C)Cc1ccc(OC)c(S(N)(=O)=O)c1`, the Potency result in the assay on HB3, with ICS, in the assay on JCK, in the assay on N140, in the assay with P93_24 and in the assay on P94_40 was “inactive” each time. Besides, the Potency result with PAD, with PC15, in the assay with PC26, with PC49, in the assay on SC27B and with TAB109 was “inactive” in each case. Further, the Potency result with TAB113 and in the assay with TAB165 was “inactive” in each case. Further, the figures for the max response in the assay with HEK293, with KB-3-1 and in the assay on NIH3T3 were -5.03%, 4.78% and 2.8%, respectively. Further, in the assay on HaCat, the result was inactive.

For the compound `CN1CCN(C2=Nc3cc(F)ccc3Cc3ccccc32)CC1`, the Potency entry in the assay on HB3, in the assay on JCK, in the assay with PC15, with PC26, in the assay on PC49 and in the assay on TAB109 was “inactive” throughout. The Potency result with TAB113 is “inactive”. For the same compound, the Potency in the assay on W2 was 7.57 µM (active). The max response in the assay with CRL-7250 was -25%; with HaCat it was -42.8%; in the assay with KB-3-1 it was 0.909%; with NIH3T3 it was -19.6%.

Turning to `CC(=O)Nc1ccc(OC(=O)c2ccccc2OC(C)=O)cc1`, the Potency entry in the assay on HB3, in the assay with ICS, in the assay with JCK, in the assay with N140, with P93_24 and in the assay with P94_40 was “inactive” throughout. Besides, the Potency result with PAD, with PC15, in the assay on PC26, with PC49, in the assay on SC27B and in the assay with TAB109 was “inactive” each time. Moreover, the Potency entry in the assay with TAB113, with TAB165 and with W2 was “inactive” each time. Also, the compound was classed as inactive in the assay on HEK293, in the assay on HaCat and in the assay on NIH3T3. Also, the max response in the assay on KB-3-1 is -4.86%.
